Measurements published in PubChem BioAssay (Tox21).
Results filed as inconclusive are left out. Active and inactive are the calls of the source. Unless noted, the call rests on the fitted dose curve; in most records, active means well fitted curve in the direction sought with a large enough effect in the repeat runs; inconclusive means weak or mixed curves; inactive means no such curve, though single readings can be large; an effect the other way counts as inactive or inconclusive.

What was measured:
[1] = qHTS assay to identify small molecule antagonists of the estrogen related receptor signaling pathway with the pleiotropic PPARgamma coactivator (PGC) from Tox21 10K library - cell viability counter screen (AID 1224840; active means well fitted cell-killing curve with a large enough effect in the repeat runs, not every such curve was filed as active; further: nearly all actives have a fitted effect of over 40% in size)
Summary of the method: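 Following seeding of 2,000 PGC/ERR cells/well and 6 hours' incubation, test compounds were delivered in DMSO. The plates then sat 17.5 hours at 37 C before a fluorogenic live-cell protease reagent (CellTiter-Fluor) was read after 30 min.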

[2] = qHTS assay to identify small molecule agonists of the estrogen related receptor signaling pathway with the pleiotropic PPARgamma coactivator (PGC) from Tox21 10K library (AID 1224842); further: nearly all actives have a fitted effect of over 15% in size
Summary of the method: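 PGC/ERR reporter cells (NTP line) were seeded 2,000 per well, rested 6 h at 37 C/5% CO2, then pin-dosed with compounds in DMSO for 18 h at 37 C; luciferase read by One-Glo luminescence after 30 min at room temperature.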

[3] = target: Thyrotropin receptor (Homo sapiens) (UniProt P16473); assay: qHTS assay to identify small molecule agonists of the thyroid stimulating hormone receptor (TSHR) signaling pathway (AID 1224843; calls by dose curve; further: nearly all actives have a fitted effect of over 45% in size)
Sequence of Thyrotropin receptor (Homo sapiens) (P16473 whole entry, looked up): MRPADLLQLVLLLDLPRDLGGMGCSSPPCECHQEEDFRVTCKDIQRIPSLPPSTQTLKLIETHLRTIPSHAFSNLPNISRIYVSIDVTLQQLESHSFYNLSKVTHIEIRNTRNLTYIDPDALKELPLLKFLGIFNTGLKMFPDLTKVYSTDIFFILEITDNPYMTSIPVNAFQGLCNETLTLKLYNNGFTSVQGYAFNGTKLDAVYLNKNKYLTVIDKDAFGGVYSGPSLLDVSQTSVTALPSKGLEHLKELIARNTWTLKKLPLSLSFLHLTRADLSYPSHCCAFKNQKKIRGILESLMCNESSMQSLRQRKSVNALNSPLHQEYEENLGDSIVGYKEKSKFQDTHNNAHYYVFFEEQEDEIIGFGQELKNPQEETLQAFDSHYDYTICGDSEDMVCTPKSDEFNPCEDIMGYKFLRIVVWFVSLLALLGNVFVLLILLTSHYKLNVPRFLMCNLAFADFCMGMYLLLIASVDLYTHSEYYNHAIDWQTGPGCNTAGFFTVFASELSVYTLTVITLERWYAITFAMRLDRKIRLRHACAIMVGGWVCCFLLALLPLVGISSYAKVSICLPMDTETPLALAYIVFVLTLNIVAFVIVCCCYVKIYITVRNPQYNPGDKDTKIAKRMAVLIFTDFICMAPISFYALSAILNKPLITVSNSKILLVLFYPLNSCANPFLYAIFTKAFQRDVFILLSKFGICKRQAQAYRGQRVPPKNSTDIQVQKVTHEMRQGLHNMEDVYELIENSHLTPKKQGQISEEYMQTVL
Summary of the method: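 Cell line HEK293 with TSHR; density 800/well. Exposure 30 min RT. Readout HTRF cAMP (cAMP-d2/anti-cAMP-cryptate), 1 h RT before reading.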

[4] = qHTS assay to identify small molecule agonists of the hypoxia (HIF-1) signaling pathway - cell viability counter screen (AID 1224844; calls by dose curve; further: nearly all actives have a fitted effect of over 50% in size)
Summary of the method: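 Cells (HRE-bla ME-180, 2,000 per well) sat 5 hrs at 37C, got compound for 17 hrs, were read for CCF4-AM FRET, and were finally lysed with CellTiter-Glo for a 30 min room-temperature luminescence read.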

[5] = qHTS assay to identify small molecule agonists of H2AX (AID 1224845; active means well fitted activation curve with a large enough effect in the signal ratio in the repeat runs, not every such curve was filed as active; the % refers to the signal ratio)
Summary of the method: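 Wild-type CHO-K1 cells plated overnight, then exposed 3 hr at 37C to compounds at 15 concentrations (0.76% DMSO). Lysed, then HTRF anti-pH2AX(S139)-cryptate/anti-H2AX-d2 detection after 24 hr at room temperature; emissions 665 and 620 nm.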

[6] = qHTS assay to identify small molecule agonists of the hypoxia (HIF-1) signaling pathway (AID 1224846; active means well fitted activation curve with a large enough effect in the signal ratio in the repeat runs, not every such curve was filed as active; the % refers to the signal ratio)
Summary of the method: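 A low-serum medium (0.5% dialyzed FBS) holding 2,000 HRE-bla ME-180 cells per well is preincubated for 5 hrs, dosed with compounds by pintool, and kept a further 17 hrs at 37C, 5% CO2 before CCF4-AM FRET detection of beta-lactamase.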

[7] = qHTS assay to identify small molecule agonists of H2AX - cell viability counter screen (AID 1224847; calls by dose curve; further: top concentration of the series differs between compounds; nearly all actives have a fitted effect of over 30% in size)
Summary of the method: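 Cells plated first: CHO-K1, 1000 per well in 10% FBS medium, incubated overnight at 37C. Then 15-point compound titration added (final DMSO 0.76%) for 3 hr. Finally CellTiter-Glo added and luminescence read.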

[8] = qHTS assay to identify small molecule antagonists of the estrogen related receptor (ERR) signaling pathway from Tox21 library (AID 1224848); further: nearly all actives have a fitted effect of over 50% in size
Summary of the method: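 Screening used an ERR reporter line supplied by NTP, exposed for 18 h at 37 C to library compounds delivered in DMSO. Signal was luciferase luminescence developed with ONE-Glo at room temperature for 30 min.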

[9] = qHTS assay to identify small molecule agonists of the estrogen related receptor (ERR) signaling pathway from Tox21 library (AID 1224849; calls by dose curve; further: nearly all actives have a fitted effect of over 15% in size)
Summary of the method: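 Screening used an NTP-provided ERR luciferase cell line. Compounds in DMSO were added 6 h after seeding and left 18 h at 37 C before a 30 min ONE-Glo step and luminescence reading.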

[10] = qHTS RealTime-Glo MT Cell Viability Assay in HepG2 cells - 24 hour (AID 1224867); further: nearly all actives have a fitted effect of over 50% in size
Summary of the method: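 Luminescence read-out: viable HepG2 cells reduce a prosubstrate to a NanoLuc substrate, giving a signal proportional to live cell number. Reads taken at 0, 8, 16, 24, 32 and 40 h of compound exposure at 37 C.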

[11] = qHTS RealTime-Glo MT Cell Viability Assay in HEK293 cells - 32 hour (AID 1224868); further: top concentration of the series differs between compounds; nearly all actives have a fitted effect of over 50% in size
Summary of the method: (§1)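 Nonlytic real-time viability readout: viable cells convert prosubstrate to NanoLuc substrate, giving luminescence proportional to live cell number. HEK293, 600 cells/well, compound added after 5 h, continuous culture at 37 C.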

[12] = A CellTox Green Cytotoxicity Assay to monitor cytotoxicity in HEK293 cells - 0 hour (AID 1224869); further: nearly all actives have a fitted effect of over 50% in size
Summary of the method: (§2)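 Fluorescence intensity, read at 0, 8, 16, 24, 32 and 40 h of compound treatment, reflected dye binding to DNA of dead HEK293 cells; compounds (23 nL, DMSO) were added 5 h after plating cells with reagent.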

[13] = qHTS RealTime-Glo MT Cell Viability Assay in HepG2 cells - 40 hour (AID 1224870); further: nearly all actives have a fitted effect of over 50% in size
Summary of the method: (§3)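 HepG2 cells mixed with RealTime-Glo MT reagents (NanoLuc plus cell-permeant prosubstrate) were seeded at 600 cells/well, incubated 5 h at 37 C/5% CO2, then pinned with compounds in DMSO; nonlytic luminescence tracked viability during 40 h treatment.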

[14] = A CellTox Green Cytotoxicity Assay to monitor cytotoxicity in HEK293 cells - 40 hour (AID 1224871); further: nearly all actives have a fitted effect of over 45% in size
Summary of the method: as §2

[15] = qHTS RealTime-Glo MT Cell Viability Assay in HEK293 cells - 16 hour (AID 1224872)
Summary of the method: as §1

[16] = qHTS RealTime-Glo MT Cell Viability Assay in HepG2 cells - 8 hour (AID 1224873); further: nearly all actives have a fitted effect of over 55% in size
Summary of the method: as §3

[17] = qHTS RealTime-Glo MT Cell Viability Assay in HEK293 cells - 40 hour (AID 1224874); details: RealTime-Glo luminescence; max response: active compounds read low; further: nearly all actives have a fitted effect of over 50% in size
Summary of the method: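 Viable HEK293 cells reduce a cell-permeant prosubstrate; the product diffuses out and is consumed by NanoLuc in the medium to give light. Compounds went in after a 5 h incubation and plates were read over the treatment course.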

[18] = A CellTox Green Cytotoxicity Assay to monitor cytotoxicity in HEK293 cells - 24 hour (AID 1224875); further: series mostly up to about 77 µM; nearly all actives have a fitted effect of over 45% in size
Summary of the method: as §2

[19] = qHTS assay to identify small molecule antagonists of the estrogen related receptor signaling pathway with the pleiotropic PPARgamma coactivator (PGC) from Tox21 10K library (AID 1224841; call rule not given here)
Summary of the method: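 qHTS antagonist format: PGC/ERR cells, 2k/well, compound in DMSO by pin transfer after 6 h attachment, 18 h treatment at 37 C, One-Glo luminescence read at 30 min.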
On the % scale 0 is the no-effect control and ±100 the full control effect.

CCCCCCCCOC(C)=O
inactive: outcome [1] | outcome [2] | outcome [3] | outcome [4] | outcome [5] | outcome [6] | Potency [7] | Potency [8] | outcome [9] | outcome [10] | Potency [11] | Potency [12] | outcome [13] | Potency [14] | Potency [15] | outcome [16] | max response [17] 7.81% | Potency [18]

CCN(CCO)c1cccc(C)c1
inactive: outcome [1] | outcome [2] | outcome [3] | outcome [4] | outcome [5] | Potency [8] | outcome [9] | outcome [10] | Potency [11] | Potency [12] | outcome [13] | Potency [14] | Potency [15] | outcome [16] | max response [17] 6.86% | Potency [18]

Cc1ccccc1OCC1CO1 (stereo not drawn)
inactive: outcome [1] | Potency [19] | outcome [2] | outcome [4] | outcome [5] | outcome [6] | Potency [7] | Potency [8] | outcome [9] | outcome [10] | Potency [11] | Potency [12] | Potency [14] | Potency [15] | outcome [16] | max response [17] -1.66% | Potency [18]

Cc1cccc(Nc2ccncc2S(=O)(=O)NC(=O)NC(C)C)c1
inactive: outcome [1] | outcome [2] | outcome [3] | outcome [4] | outcome [5] | outcome [6] | Potency [7] | Potency [8] | outcome [9] | outcome [10] | Potency [11] | Potency [12] | Potency [14] | Potency [15] | outcome [16] | max response [17] -1.39% | Potency [18]

CCCCC(C)C(=O)O (stereo not drawn)
inactive: outcome [1] | outcome [2] | outcome [3] | outcome [4] | outcome [5] | outcome [6] | Potency [7] | Potency [8] | outcome [9] | outcome [10] | Potency [11] | Potency [12] | Potency [14] | Potency [15] | max response [17] -5.74% | Potency [18]

CC(C)CCC(=O)CCC(C)C
inactive: outcome [1] | outcome [2] | outcome [3] | outcome [4] | outcome [5] | Potency [7] | Potency [8] | outcome [9] | outcome [10] | Potency [11] | Potency [12] | outcome [13] | Potency [14] | Potency [15] | outcome [16] | max response [17] 1.42% | Potency [18]

O=[Si]=O
inactive: outcome [1] | Potency [19] | outcome [2] | outcome [4] | outcome [5] | outcome [6] | Potency [8] | outcome [9] | outcome [10] | Potency [11] | Potency [12] | outcome [13] | Potency [14] | Potency [15] | outcome [16] | max response [17] 0.247% | Potency [18]
